# From PubChem BioAssay (NCATS)
# Inconclusive results are not listed. Activity calls are given as the source filed them. Unless noted, the call rests on the fitted dose curve; in most records, active means well fitted inhibition curve with a large enough effect; inconclusive means small, poorly fitted or top-dose-only effect; inactive means flat fitted curve, though single readings scatter.
# Tests used:
# [1] = target: Glucocorticoid receptor (Homo sapiens) (UniProt P04150); assay: GR-EFC Redistribution (AID 451; calls by dose curve; further: potency means the concentration at half of the fitted maximal effect); conditions: CHO-K1 GR-EFC translocation, beta-gal luminescence, 2 h
# Sequence of Glucocorticoid receptor (Homo sapiens) (P04150 whole entry, looked up, the tested form may be a part): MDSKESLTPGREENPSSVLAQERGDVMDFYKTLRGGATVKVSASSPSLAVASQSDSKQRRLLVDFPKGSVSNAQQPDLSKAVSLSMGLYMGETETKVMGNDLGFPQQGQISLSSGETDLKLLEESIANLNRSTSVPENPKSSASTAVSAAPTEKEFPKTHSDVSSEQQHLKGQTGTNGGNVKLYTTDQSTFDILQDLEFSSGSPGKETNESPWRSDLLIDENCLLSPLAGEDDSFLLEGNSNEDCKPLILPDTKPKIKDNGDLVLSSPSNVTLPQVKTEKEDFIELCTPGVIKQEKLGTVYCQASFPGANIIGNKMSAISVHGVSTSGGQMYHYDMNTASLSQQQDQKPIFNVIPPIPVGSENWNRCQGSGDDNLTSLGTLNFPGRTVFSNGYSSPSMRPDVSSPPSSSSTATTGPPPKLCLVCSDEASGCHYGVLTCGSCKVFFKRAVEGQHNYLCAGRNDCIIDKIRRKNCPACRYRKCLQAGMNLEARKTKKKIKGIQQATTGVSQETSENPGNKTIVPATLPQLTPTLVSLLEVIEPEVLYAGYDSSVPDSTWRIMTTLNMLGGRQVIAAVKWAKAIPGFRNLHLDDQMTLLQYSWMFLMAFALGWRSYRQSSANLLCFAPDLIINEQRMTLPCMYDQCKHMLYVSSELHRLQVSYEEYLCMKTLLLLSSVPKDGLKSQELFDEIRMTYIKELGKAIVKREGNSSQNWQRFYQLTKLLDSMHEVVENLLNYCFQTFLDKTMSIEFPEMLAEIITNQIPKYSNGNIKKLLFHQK
# Method in brief: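 CHO-K1 cells expressing nuclear EA and GR-ED fragments of b-gal; compounds titrated up to 46 uM final, 2 h at 37 C. GR nuclear translocation read as complemented b-gal luminescence after 1 h RT detection.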
# [2] = target: Mitogen-activated protein kinase 10 (Mus musculus) (UniProt Q61831); assay: JNK3 AlphaScreen Assay (AID 530; active means well fitted curve in either direction with a large enough effect, not every such curve was filed as active;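 further: kinase came from lysate of stimulated human HepG2 cells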; further: potency means the concentration at half of the fitted maximal effect;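 on activity change, negative = inhibition: signal reports phosphorylation of biotinylated GST-cJun 1-79 at Ser73 with 10 µM ATP; on the % scale 0 is the no-effect control and ±100 the full control effect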); conditions: JNK3 lysate, c-Jun phosphorylation; series mostly up to 25.6 µM
# Method in brief: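 HepG2 lysate (IL-1b/TNFa pre-activated) + biotin-GST-cJun 1-79 + anti-pSer73 cJun; cpd titration, 15 min RT; ATP 10 uM start; Tris pH 7.6, MgCl2, DTT, vanadate; beads in EDTA buffer; AlphaScreen.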
# [3] = target: 3',5'-cyclic-AMP phosphodiesterase 4B (Homo sapiens) (UniProt Q07343); assay: qHTS Assay for Inhibitors of PDE-IV (AID 607; active means well fitted activation curve with a large enough effect in the main read-out, with a control signal flat, not every such curve was filed as active; further: % of control where 0% means no effect); conditions: HEK293 ACTOne CNG channel cells, membrane potential fluorescence; series mostly up to 22.9 µM
# Sequence of 3',5'-cyclic-AMP phosphodiesterase 4B (Homo sapiens) (Q07343 whole entry, looked up): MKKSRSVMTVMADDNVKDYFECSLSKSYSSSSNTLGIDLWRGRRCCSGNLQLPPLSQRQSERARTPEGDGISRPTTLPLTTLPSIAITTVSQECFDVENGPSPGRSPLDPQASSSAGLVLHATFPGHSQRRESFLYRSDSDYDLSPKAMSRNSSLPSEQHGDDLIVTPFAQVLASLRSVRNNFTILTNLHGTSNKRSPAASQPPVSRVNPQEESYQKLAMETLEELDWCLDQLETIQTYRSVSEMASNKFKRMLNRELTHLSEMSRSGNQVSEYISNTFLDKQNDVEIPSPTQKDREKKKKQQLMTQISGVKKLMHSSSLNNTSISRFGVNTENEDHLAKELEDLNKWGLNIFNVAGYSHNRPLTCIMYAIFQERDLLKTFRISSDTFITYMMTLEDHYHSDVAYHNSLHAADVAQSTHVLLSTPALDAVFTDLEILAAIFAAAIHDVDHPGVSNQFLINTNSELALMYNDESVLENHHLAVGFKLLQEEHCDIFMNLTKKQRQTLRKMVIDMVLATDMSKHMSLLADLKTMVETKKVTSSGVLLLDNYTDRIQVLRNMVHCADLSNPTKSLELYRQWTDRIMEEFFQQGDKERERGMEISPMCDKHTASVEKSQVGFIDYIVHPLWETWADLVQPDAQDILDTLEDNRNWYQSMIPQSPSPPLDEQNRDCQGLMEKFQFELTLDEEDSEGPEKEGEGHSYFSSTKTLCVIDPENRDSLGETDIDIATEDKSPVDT
# Method in brief: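 HEK293 ACTOne cells with CNG channel (1000/well), endogenous PDE4; membrane potential dye, compounds up to 22.9 uM final. Fluorescence Ex 535/Em 590; RO 20-1724 (100 uM final) as reference.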
# [4] = qHTS Assay for Lipid Storage Modulators (AID 1519; calls by dose curve; on activity change, negative = inhibition: on the % scale 0 is the no-effect control and ±100 the full control effect); conditions: Drosophila S3 cells, BODIPY lipid droplet/cell ratio, laser cytometry, cells loaded with oleic acid
# Method in brief: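 Cells seeded at 5,000 per well were treated with compounds over a concentration series and loaded with oleic acid (400 uM, as added). Lipid droplet fluorescence (488 nm excitation, 500-530 nm channel) was read by laser-scanning cytometry and normalized to 20 uM Triacsin C.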
# [5] = target: Luciferin 4-monooxygenase (Photinus pyralis) (UniProt P08659); assay: Biochemical firefly luciferase enzyme assay for NPC (AID 624030);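 further: purified P. pyralis luciferase at 10 nM with luciferin and ATP substrate; 0% = DMSO and -100% = full luciferase inhibition by PTC124 control; nearly all actives have a fitted effect of over 70% in size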; conditions: purified P. pyralis luciferase, luminescence, 5 min; series mostly up to 24.9 µM
# Sequence of Luciferin 4-monooxygenase (Photinus pyralis) (P08659 whole entry, looked up): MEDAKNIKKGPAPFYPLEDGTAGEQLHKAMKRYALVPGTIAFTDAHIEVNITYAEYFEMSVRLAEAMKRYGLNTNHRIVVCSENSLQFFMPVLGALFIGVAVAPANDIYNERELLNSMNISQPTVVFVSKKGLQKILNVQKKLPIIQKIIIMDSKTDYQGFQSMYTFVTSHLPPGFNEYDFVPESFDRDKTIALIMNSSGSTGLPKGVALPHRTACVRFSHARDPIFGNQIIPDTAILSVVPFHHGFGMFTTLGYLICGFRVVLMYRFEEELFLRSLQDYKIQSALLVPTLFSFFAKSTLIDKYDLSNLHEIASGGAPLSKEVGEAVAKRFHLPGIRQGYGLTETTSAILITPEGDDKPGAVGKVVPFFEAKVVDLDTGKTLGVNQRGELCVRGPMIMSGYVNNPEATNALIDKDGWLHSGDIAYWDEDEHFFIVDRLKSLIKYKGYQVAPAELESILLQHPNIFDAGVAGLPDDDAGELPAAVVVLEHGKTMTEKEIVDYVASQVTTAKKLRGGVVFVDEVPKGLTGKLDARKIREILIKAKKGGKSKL
# Method in brief: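 Purified P. pyralis luciferase at 10 nM in 50 mM Tris Acetate (final), luminescence read within 5 minutes of enzyme addition to compounds. Activity normalised to PTC124 versus DMSO; concentration-response curves classed by r2, magnitude and activity.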
# [6] = qHTS profiling for inhibitors of Plasmodium falciparum proliferation (AID 504749); further: nearly all actives have a fitted effect of over 60% in size; further: potency means the concentration at half of the fitted maximal effect; conditions: P. falciparum in erythrocytes, SYBR Green DNA, 72 h
# Method in brief: (§1)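 SYBR Green fluorescence (ex 485 nm, em 535 nm) reports parasite DNA after 72 h compound exposure of infected red cells at 0.3% parasitemia, 2.5% hematocrit; signal normalized to 0.29 uM artemisinin and vehicle wells.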
# 3D7 = assay: as above; conditions: P. falciparum in erythrocytes, SYBR Green DNA, 72 h; series mostly up to 12.8 µM
# Method in brief: as §1
# C2A = assay: as above; conditions: P. falciparum in erythrocytes, SYBR Green DNA, 72 h; series mostly up to 12.8 µM
# Method in brief: as §1
# CP217 = assay: as above; conditions: P. falciparum in erythrocytes, SYBR Green DNA, 72 h; series mostly up to 12.8 µM
# Method in brief: as §1
# CP237 = assay: as above; conditions: P. falciparum in erythrocytes, SYBR Green DNA, 72 h; series mostly up to 12.8 µM
# Method in brief: as §1
# CP238 = assay: as above; conditions: P. falciparum in erythrocytes, SYBR Green DNA, 72 h; series mostly up to 12.8 µM
# Method in brief: as §1
# CP291 = assay: as above; conditions: P. falciparum in erythrocytes, SYBR Green DNA, 72 h; series mostly up to 12.8 µM
# Method in brief: as §1
# CP297 = assay: as above; conditions: P. falciparum in erythrocytes, SYBR Green DNA, 72 h; series mostly up to 12.8 µM
# Method in brief: as §1
# ECU = assay: as above; conditions: P. falciparum in erythrocytes, SYBR Green DNA, 72 h; series mostly up to 12.8 µM
# Method in brief: as §1
# HB3 = assay: as above; conditions: P. falciparum in erythrocytes, SYBR Green DNA, 72 h; series mostly up to 12.8 µM
# Method in brief: as §1
# PAD = assay: as above; conditions: P. falciparum in erythrocytes, SYBR Green DNA, 72 h; series mostly up to 12.8 µM
# Method in brief: as §1
# PC26 = assay: as above; conditions: P. falciparum in erythrocytes, SYBR Green DNA, 72 h; series mostly up to 12.8 µM
# Method in brief: as §1
# SC27B = assay: as above; conditions: P. falciparum in erythrocytes, SYBR Green DNA, 72 h; series mostly up to 12.8 µM
# Method in brief: as §1
# [7] = target: Ubiquitin carboxyl-terminal hydrolase 1 (Homo sapiens) (UniProt O94782); assay: Inhibitors of USP1/UAF1: Pilot qHTS (AID 504865); conditions: purified USP1/UAF1, Ub-rhodamine cleavage fluorescence; series mostly up to 114 µM;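 further: rhodamine fluorescence freed from ubiquitin-rhodamine substrate followed over time; top concentration of the series differs between compounds; on the % scale 0 is the no-effect control and ±100 the full control effect; nearly all actives have a fitted effect of over 35% in size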
# Sequence of Ubiquitin carboxyl-terminal hydrolase 1 (Homo sapiens) (O94782 whole entry, looked up): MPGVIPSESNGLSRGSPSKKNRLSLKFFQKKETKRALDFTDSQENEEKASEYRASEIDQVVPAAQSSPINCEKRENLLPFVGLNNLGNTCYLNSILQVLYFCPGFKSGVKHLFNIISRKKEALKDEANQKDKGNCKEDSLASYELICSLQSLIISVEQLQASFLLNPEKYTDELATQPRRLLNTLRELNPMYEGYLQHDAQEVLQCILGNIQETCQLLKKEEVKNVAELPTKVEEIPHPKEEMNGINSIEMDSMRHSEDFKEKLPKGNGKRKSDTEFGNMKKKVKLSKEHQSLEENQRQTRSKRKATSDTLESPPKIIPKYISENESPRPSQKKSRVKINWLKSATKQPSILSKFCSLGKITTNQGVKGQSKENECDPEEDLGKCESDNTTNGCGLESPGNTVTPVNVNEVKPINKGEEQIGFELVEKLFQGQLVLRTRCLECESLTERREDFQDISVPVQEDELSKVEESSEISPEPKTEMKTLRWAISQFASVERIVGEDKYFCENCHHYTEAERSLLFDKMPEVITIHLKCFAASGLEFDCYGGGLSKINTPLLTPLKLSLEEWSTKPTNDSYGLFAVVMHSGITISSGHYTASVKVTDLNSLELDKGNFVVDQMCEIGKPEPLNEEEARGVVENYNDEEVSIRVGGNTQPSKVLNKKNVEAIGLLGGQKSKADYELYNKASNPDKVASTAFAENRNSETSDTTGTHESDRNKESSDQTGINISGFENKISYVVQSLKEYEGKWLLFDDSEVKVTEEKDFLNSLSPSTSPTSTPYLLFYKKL
# Method in brief: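 Deubiquitinase activity followed as kinetic rhodamine fluorescence release from 150 nM Ub-Rho. 1 nM USP1/UAF1 with compound, after 15 min room-temperature preincubation, in HEPES pH 7.8 buffer containing TCEP, EDTA, BSA and Tween-20.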
# [8] = measured here: cell count channel max response
# [9] = measured here: lipid channel max response
compound,measurement,setting,value
C=Cc1c(C)c2cc3nc(cc4[nH]c(cc5nc(cc1[nH]2)C(C)=C5CCC(=O)O)c(CCC(=O)OC)c4C)[C@@]1(C)C3=CC=C(C(=O)OC)[C@H]1C(=O)OC (tested in a mixture with another compound),Potency,[1],> 20.6 µM (inactive)
same,Potency,[2],0.316 µM [activator] (active)
same,outcome,[3],inactive
same,"activity change, negative = inhibition",[4]; at 25.7 µM (top of the series),1.23% (inactive)
same,max response,[4]; [8],3.74%
same,max response,[4]; [9],2.29%
same,Potency,[5],inactive
same,Potency,[6]; parasite line A,10 µM (active)
same,Potency,[6]; parasite line B,5.62 µM (active)
same,Potency,3D7,3.55 µM (active)
same,Potency,C2A,14.1 µM (active)
same,Potency,CP217,10 µM (active)
same,Potency,CP237,5.01 µM (active)
same,Potency,CP238,11.2 µM (active)
same,Potency,CP291,inactive
same,Potency,CP297,inactive
same,Potency,ECU,3.98 µM (active)
same,Potency,HB3,4.47 µM (active)
same,Potency,PAD,1.41 µM (active)
same,Potency,PC26,inactive
same,Potency,SC27B,5.62 µM (active)
C[C@@H](Cc1cccc(C(F)(F)F)c1)NCCOC(=O)c1ccccc1,Potency,[1],> 20.6 µM (inactive)
same,Potency,[2],inactive
same,"activity change, negative = inhibition",[4]; at 25.7 µM (top of the series),-1.81% (inactive)
same,max response,[4]; [8],-19.2%
same,max response,[4]; [9],-18.4%
same,Potency,[7],inactive
CCN(CC)CCOC(=O)[C@@H](c1ccccc1)C1CCCCC1,Potency,[1],> 20.6 µM (inactive)
same,Potency,[2],inactive
same,"activity change, negative = inhibition",[4]; at 25.7 µM (top of the series),-5.77% (inactive)
same,max response,[4]; [8],-11.7%
same,max response,[4]; [9],-16.6%
same,Potency,[7],inactive
CN1[C@H](CC(=O)c2ccccc2)CCC[C@H]1C[C@@H](O)c1ccccc1,"activity change, negative = inhibition",[4]; at 57.5 µM (top of the series),-2.41% (inactive)
same,max response,[4]; [8],-11.7%
same,max response,[4]; [9],-13.6%
CC/C=C\C[C@H]1C(=O)CC[C@@H]1CC(=O)O,Potency,[1],> 46 µM (inactive)
same,Potency,[2],inactive
same,outcome,[3],inactive
same,"activity change, negative = inhibition",[4]; at 57.5 µM (top of the series),-2.79% (inactive)
same,max response,[4]; [8],-8.93%
same,max response,[4]; [9],-11.5%
Cc1onc(-c2c(F)cccc2Cl)c1C(=O)N[C@H]1C(=O)N2[C@H]1SC(C)(C)[C@H]2C(=O)O,Potency,[1],> 20.6 µM (inactive)
same,Potency,[2],inactive
same,outcome,[3],inactive
same,"activity change, negative = inhibition",[4]; at 25.7 µM (top of the series),-2.99% (inactive)
same,max response,[4]; [8],-8.13%
same,max response,[4]; [9],-7.5%
same,Potency,[7],inactive
O[C@@](CCN1CCCCC1)(c1ccccc1)[C@@H]1C[C@H]2C=C[C@@H]1C2,Potency,[1],> 20.6 µM (inactive)
same,Potency,[2],inactive
same,"activity change, negative = inhibition",[4]; at 25.7 µM (top of the series),1.83% (inactive)
same,max response,[4]; [8],-4.18%
same,max response,[4]; [9],-2.67%
same,Potency,[7],inactive
COC(=O)C1=C(C)NC(C)=C(C(=O)OCCN(C)Cc2ccccc2)[C@H]1c1cccc([N+](=O)[O-])c1,Potency,[1],> 20.6 µM (inactive)
same,Potency,[2],inactive
same,outcome,[3],inactive
same,"activity change, negative = inhibition",[4]; at 25.7 µM (top of the series),0.376% (inactive)
same,max response,[4]; [8],-15.5%
same,max response,[4]; [9],-13.6%
Nc1ncnc2c1ncn2[C@@H]1O[C@H](COP(=O)(O)O)[C@@H](O)[C@@H]1O,Potency,[1],> 20.6 µM (inactive)
same,outcome,[3],inactive
same,"activity change, negative = inhibition",[4]; at 25.7 µM (top of the series),-0.35% (inactive)
same,max response,[4]; [8],-10.2%
same,max response,[4]; [9],-10.8%
same,Potency,[7],inactive
NCCC(=O)N[C@@H](Cc1cnc[nH]1)C(=O)O,Potency,[2],inactive
same,outcome,[3],inactive
same,"activity change, negative = inhibition",[4]; at 57.5 µM (top of the series),-2.81% (inactive)
same,max response,[4]; [8],-6.32%
same,max response,[4]; [9],-9.96%
Nc1ncn([C@H]2O[C@@H](CO)[C@@H](O)[C@@H]2O)c(=O)n1,Potency,[1],> 20.6 µM (inactive)
same,Potency,[2],inactive
same,outcome,[3],inactive
same,"activity change, negative = inhibition",[4]; at 25.7 µM (top of the series),-7.35% (inactive)
same,max response,[4]; [8],-3.14%
same,max response,[4]; [9],-7.83%
same,Potency,[7],inactive
